From PubChem
In the library only some 1.5% were active in any assay of this set; here they are far more common.
FEN1 inh = inhibitors of human flap endonuclease 1; Recombinant FEN1 flap cleavage, fluorescence, 15 min; Potency, µM (series often up to 114 µM), without a hit: at the highest dose activity change, negative = inhibition, hits mostly inhibitors; 390,000 compounds, 0.35% hits; AID 588795; also: potency is read from the fitted curve at half-maximal effect; % is scaled to controls: 0 for no effect and ±100 for the full control effect; nearly all actives have a fitted effect of over 65% in size
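FEN1 at 10 nM preincubated with compounds 15 min at room temperature, then flap DNA substrate added at 50 nM final. Signal read at 0 and 15 min; concentration-response fitted with four-parameter Hill equation.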
APE1 inh = inhibitors of human APE1 endonuclease. 350,000 compounds, 0.35% hits. recombinant APE1, TAMRA/BHQ-2 abasic DNA cleavage fluorescence. Potency, µM (top dose mostly 65.8 µM), without a hit: at the highest dose activity change, negative = inhibition, actives largely listed as inhibitors. AID 2517;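 also: potency is read from the fitted curve at half-maximal effect; plate controls were vehicle for no effect and reference inhibitor for full effect; nearly all actives have a fitted effect of over 55% in size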
Target sequence (P27695 whole entry, looked up): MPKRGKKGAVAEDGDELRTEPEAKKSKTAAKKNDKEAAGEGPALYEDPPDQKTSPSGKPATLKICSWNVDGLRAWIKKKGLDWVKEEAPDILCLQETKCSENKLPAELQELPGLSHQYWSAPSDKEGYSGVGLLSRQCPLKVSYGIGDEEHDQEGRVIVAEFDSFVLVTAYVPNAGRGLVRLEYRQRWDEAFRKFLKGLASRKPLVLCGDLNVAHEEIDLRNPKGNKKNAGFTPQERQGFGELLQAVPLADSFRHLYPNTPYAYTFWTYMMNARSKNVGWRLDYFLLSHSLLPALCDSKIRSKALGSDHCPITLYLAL
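Enzyme (0.75 nM final) and test compound are incubated 15 min at room temperature before adding 50 nM quenched THF abasic-site duplex. Cleavage dequenches TAMRA, followed at 525/598 nm over three reads one minute apart.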
BLM helicase inh-1 = blocks DNA unwinding by human BLM helicase; P54132; recombinant BLM DNA unwinding, fluorescence dequenching; Potency, µM (top dose mostly 56.1 µM), inactives show top-dose activity change, negative = inhibition, usual class: inhibitors; 350,000 compounds, 0.2% hits;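 also: potency is read from the fitted curve at half-maximal effect; plate controls were vehicle for no effect and no enzyme for full effect; nearly all actives have a fitted effect of over 35% in size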
PI5P4K alpha inh = PI5P4K alpha (human) kinase inhibition; PI5P4Kalpha enzyme, ADP-Glo luminescence, 60 min; active compounds read low; 330,000 compounds, 1.2% hits; AID 652105; P48426; max response, %; active = max response of -50% or lower; inconclusive = between -30% and -50%; inactive = -30% or higher; also: value at the top dose of about 77 µM; % is scaled to controls: 0 for no effect and ±100 for the full control effect
Target sequence (P48426 whole entry, looked up): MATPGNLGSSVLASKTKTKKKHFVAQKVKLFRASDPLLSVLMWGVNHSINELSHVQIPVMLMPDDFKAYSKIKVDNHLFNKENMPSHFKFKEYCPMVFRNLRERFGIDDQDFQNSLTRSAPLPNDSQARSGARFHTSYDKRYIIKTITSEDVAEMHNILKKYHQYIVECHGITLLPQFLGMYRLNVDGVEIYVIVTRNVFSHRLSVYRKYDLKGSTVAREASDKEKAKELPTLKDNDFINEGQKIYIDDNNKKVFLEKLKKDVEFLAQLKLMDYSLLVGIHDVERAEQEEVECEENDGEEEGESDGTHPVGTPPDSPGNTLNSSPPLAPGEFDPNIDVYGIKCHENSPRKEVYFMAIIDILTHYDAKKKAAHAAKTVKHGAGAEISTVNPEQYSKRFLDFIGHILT
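ADP-Glo luminescence end-point read after a 60 min room-temperature kinase reaction of PI5P4Kalpha plus substrate, initiated with ATP at 5 microM final. Buffer: 0.038 M HEPES pH 7.4, EGTA, 0.1% CHAPS, 5% DMSO.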
RECQ1 helicase = inhibitors of human RECQ1 DNA helicase; P46063; Potency, µM (top dose mostly 57.3 µM), inactives show top-dose activity, negative = inhibition, hits mostly inhibitors; 240,000 compounds, 0.54% hits; RECQ1 DNA unwinding, red fluorescence kinetic read;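 also: potency is read from the fitted curve at half-maximal effect; plate controls were vehicle for no effect and no enzyme for full effect; nearly all actives have a fitted effect of over 30% in size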
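RECQ1T1 50 nM; forked duplex (20 bp + 30-nt ss tails) 200 nM, ATP 2 mM final; pH 8.0, 2 mM MgCl2, 2.5 ug/ml poly(dI-dC); 15 min compound preincubation; discontinuous kinetic read over 2 h at RT.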
WRN helicase inh-1 = blocks human WRN helicase | Potency, µM (top dose mostly 114 µM), for inactives: at the highest dose activity change, negative = inhibition, hits mostly inhibitors | WRN helicase unwinding, fluorescent forked duplex, kinetic | 360,000 compounds, 0.46% hits | Q14191 | AID 651768; also: potency is read from the fitted curve at half-maximal effect; % is scaled to controls: 0 for no effect and ±100 for the full control effect; nearly all actives have a fitted effect of over 55% in size
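Screening of the MLSMR collection measured strand separation of a quenched forked DNA duplex (100 nM) by 20 nM WRN with 2 mM ATP, all final. Compounds were preincubated with enzyme 15 min at room temperature.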
WRN helicase inh-2 = WRN helicase inhibition, cherry-pick retest. shares compounds with WRN helicase inh-1. WRN helicase DNA unwinding, fluorescence kinetic. Potency, µM (doses to about 57.1 µM), for the others: at the top dose activity, negative = inhibition, hits mostly inhibitors. 610 compounds, 63% hits; also: potency is read from the fitted curve at half-maximal effect; nearly all actives have a fitted effect of over 65% in size
TO displacement = DNA binding via thiazole orange displacement; 610 compounds, 10% hits; AID 720499; Potency, µM (top dose mostly 57.1 µM), for the others: at the highest dose activity change, negative = inhibition, actives largely listed as inhibitors; shares compounds with WRN helicase inh-1; thiazole orange DNA binding displacement, fluorescence;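 also: drop in dye fluorescence marks compound binding to DNA; potency is read from the fitted curve at half-maximal effect; % is scaled to controls: 0 for no effect and ±100 for the full control effect; nearly all actives have a fitted effect of over 60% in size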
BLM helicase inh-2 = blocks human BLM helicase in WRN counterscreen; shares compounds with WRN helicase inh-1; Potency, µM (series often up to 57.1 µM), inactives show at the highest dose activity change, negative = inhibition, actives largely listed as inhibitors; AID 720503; 610 compounds, 60% hits; Recombinant BLM helicase DNA unwinding, red fluorescence; also: potency is read from the fitted curve at half-maximal effect; nearly all actives have a fitted effect of over 60% in size
Starred values were filed as active, the others as inactive; [ ] = remark or other dose. Unless noted, calls follow the shape of the dose curve; as a rule, active = well fitted curve in the direction sought with a large enough effect; inconclusive = small, poorly fitted or top-dose-only effect, or another doubt; inactive = no such curve, though single readings can be large; an effect the other way counts as inactive or inconclusive.

How did COc1ccc(C(=O)N=c2nc(-c3ccccc3)n(-c3ccccc3)s2)cc1 do in these assays?
FEN1 inh: 10%

What do the screens show for `O=C(c1ccco1)N(c1ccccn1)c1ccccn1`?
FEN1 inh: 1%; APE1 inh: 1%; BLM helicase inh-1: 3%; PI5P4K alpha inh: 6; RECQ1 helicase: 7%; WRN helicase inh-1: -10%

What do the screens show for `Cc1ccc2nc(SCC(=O)NCc3ccccc3Cl)nc(=O)n2c1`?
FEN1 inh: 6%; APE1 inh: 6%; PI5P4K alpha inh: 3; WRN helicase inh-1: 1%

What do the screens show for `O=C(/C=C/c1cccs1)Nc1scc(-c2ccccc2)c1C(=O)O`?
FEN1 inh: inconclusive; APE1 inh: inconclusive; BLM helicase inh-1: inconclusive; PI5P4K alpha inh: inconclusive; RECQ1 helicase: -9%; WRN helicase inh-1: 32µM*; WRN helicase inh-2: inconclusive; TO displacement: -16%; BLM helicase inh-2: 22µM*

What do the screens show for `CC(C)[C@@H]1CC[C@@H](C)CC1=O`?
APE1 inh: 1%

What do the screens show for `C[C@@H]1CC[C@@]2(OC1)O[C@H]1C[C@H]3[C@@H]4CC[C@H]5C[C@@H](O)CC[C@]5(C)[C@H]4CC(=O)[C@]3(C)[C@H]1[C@@H]2C`?
APE1 inh: -2%[21 µM]

How did NS(=O)(=O)c1ccc(N=C2C(=O)Nc3ccccc32)cc1 do in these assays?
FEN1 inh: 0%; APE1 inh: 7%; BLM helicase inh-1: -7%; PI5P4K alpha inh: 0; RECQ1 helicase: -2%; WRN helicase inh-1: -7%

Results for COc1cc(/C=C2/SC(=S)N(Cc3ccccc3)C2=O)cc(Cl)c1O ?
FEN1 inh: inconclusive; APE1 inh: -33%; BLM helicase inh-1: 3%; PI5P4K alpha inh: inconclusive; WRN helicase inh-1: -128%; WRN helicase inh-2: 1.5µM*; TO displacement: inconclusive; BLM helicase inh-2: 2.7µM*

Results for CCc1ccc(-c2ccc3nnc(SCC(=O)Nc4cccc(C(C)=O)c4)n3n2)cc1 ?
FEN1 inh: -12%; BLM helicase inh-1: -1%

How did CC1C=CC(C)C(C(=O)O)C1C(=O)O (configuration not stated) do in these assays?
FEN1 inh: -6%; APE1 inh: inconclusive; BLM helicase inh-1: -13%; PI5P4K alpha inh: -1; RECQ1 helicase: -2%; WRN helicase inh-1: inconclusive; WRN helicase inh-2: 14µM*; TO displacement: 38%; BLM helicase inh-2: 4.8µM*

What do the screens show for `CC(NC(=O)COC(=O)/C=C/c1ccc([N+](=O)[O-])cc1)c1ccccc1` (configuration not stated)?
FEN1 inh: -100%; APE1 inh: -4%; BLM helicase inh-1: -7%; PI5P4K alpha inh: 16; RECQ1 helicase: -16%; WRN helicase inh-1: inconclusive; WRN helicase inh-2: -3%; TO displacement: -4%; BLM helicase inh-2: -7%

How did CCOc1ccc(OCC)c(NS(=O)(=O)c2ccc3c(c2)CCCN3C(C)=O)c1 do in these assays?
FEN1 inh: 14%; BLM helicase inh-1: -2%

What do the screens show for `COc1ccc(OC)c(NC(=O)COC(=O)CCc2nc3ccccc3c(=O)[nH]2)c1`?
FEN1 inh: 6%; APE1 inh: -9%; PI5P4K alpha inh: -6; WRN helicase inh-1: inconclusive; WRN helicase inh-2: inconclusive; TO displacement: -13%; BLM helicase inh-2: inconclusive

How did CC(C)C[C@@H](CN=[N+]=[N-])N1CCN(CCc2ccccc2)CCC1=O do in these assays?
FEN1 inh: -8%

How did C=CCn1c(SCC(=O)c2ccc(O)c(O)c2)nnc1-c1cccc(C)c1 do in these assays?
FEN1 inh: -4%; APE1 inh: -6%; PI5P4K alpha inh: -1; WRN helicase inh-1: 20µM*; WRN helicase inh-2: 8.6µM*; TO displacement: -9%; BLM helicase inh-2: inconclusive

Results for Nc1ccc2c(c1)C(=O)C(=O)c1ccccc1-2 ?
FEN1 inh: inconclusive; APE1 inh: 3%; BLM helicase inh-1: inconclusive; PI5P4K alpha inh: -27; RECQ1 helicase: 3%; WRN helicase inh-1: 35µM*; WRN helicase inh-2: 19µM*; TO displacement: inconclusive; BLM helicase inh-2: 3.4µM*

Results for COc1ccccc1-c1cc2nc(C)c(CCC(=O)NCc3cccc(Cl)c3)c(C)n2n1 ?
FEN1 inh: -2%; BLM helicase inh-1: -7%

How did CCC(=O)c1ccc(CCCCCC(=O)O)s1 do in these assays?
FEN1 inh: 3%; APE1 inh: inconclusive; BLM helicase inh-1: -4%; PI5P4K alpha inh: -3; RECQ1 helicase: -14%; WRN helicase inh-1: inconclusive; WRN helicase inh-2: 22µM*; TO displacement: 3%; BLM helicase inh-2: 22µM*

Results for CCc1ccccc1NC(=O)Cn1cc2c(n1)CCC(C)C2 (configuration not stated) ?
FEN1 inh: -4%; BLM helicase inh-1: -1%

Results for CN1CCc2nc(SCC(=O)Nc3ccc(OC(F)(F)F)cc3)c(C#N)c(-c3cccs3)c2C1 ?
FEN1 inh: -1%; APE1 inh: -1%; BLM helicase inh-1: -20%; PI5P4K alpha inh: -20; RECQ1 helicase: -11%; WRN helicase inh-1: inconclusive; WRN helicase inh-2: 19µM*; TO displacement: 3.4µM*; BLM helicase inh-2: 24µM*

Results for CC1=C(C)CS(=O)N(S(=O)(=O)c2ccc(Cl)cc2)C1 (configuration not stated) ?
FEN1 inh: -28%; APE1 inh: -7%; BLM helicase inh-1: -9%; PI5P4K alpha inh: -20; RECQ1 helicase: -4%; WRN helicase inh-1: 13µM*; WRN helicase inh-2: -30%; TO displacement: 2%; BLM helicase inh-2: inconclusive

Results for COc1ccc(Cl)cc1NC(=O)CN(C)C1CCCCC1 ?
FEN1 inh: 10%; APE1 inh: -6%; BLM helicase inh-1: -5%; PI5P4K alpha inh: 5; RECQ1 helicase: -5%; WRN helicase inh-1: 3%
